Results filed as inconclusive are left out. Calls of active or inactive are those of the source. Rule for the calls: active = hit-call score of the fitted dose curve at least 0.9, where 1 is the maximum; inconclusive = response in the unintended direction; inactive = score below 0.9.
Experiment: ACEA_ER_AUC_viability: ACEA Biosciences xCELLigence Real-Time Cell Analysis on Estrogen Receptor Agonism for Viability (AID 2283782);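 note: continuous compound exposure with impedance area under curve over 80 h; hit means loss of impedance signal meaning reduced cell growth or viability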
How it was run: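 T-47D; phenol red-free RPMI1640 + 10% CS-FBS; 8 conc., 1:4 serial, max 100 uM final, ≤0.5% DMSO; n = 2; continuous exposure; impedance monitored to 80 h post-dose; AUC vs DMSO.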

SMILES | outcome | AC50
Nc1ncnc2nc[nH]c12 | inactive | 
CC(C)C(=O)OCCc1ccccc1 | inactive | 
CC1=CP(=O)(c2ccccc2)CC1 (stereo not given) | inactive | 
CC(C)C(=O)OCCOc1ccccc1 | inactive | 
Cc1c[nH]c(=O)[nH]c1=O |  | 68.6 µM (active)
CCc1cccc(CC)c1 | inactive | 
COc1nccnc1CC(C)C | inactive | 
C[N+](C)(C)CCCNS(=O)(=O)C(F)(F)C(F)(F)C(F)(F)C(F)(F)C(F)(F)C(F)(F)C(F)(F)C(F)(F)F |  | 111 µM (active)
CCCCOCCOCCOC(C)=O | inactive | 
CC(C)c1cccc(C(C)C)c1N | inactive | 
CC(Cl)COP(=O)(OCC(C)Cl)OCC(C)Cl (stereo not given) | inactive | 
CC(C)CCOCc1ccccc1 | inactive | 
Nc1nc(N)nc(-c2ccccc2)n1 | inactive | 
CCC(C)C(=O)OC (stereo not given) | inactive | 
c1ccc2cnccc2c1 | inactive | 
